Active and inactive are the calls of the source. How the source made its calls: active means hit-call score of the fitted dose curve at least 0.9, where 1 is the maximum; inactive means score below 0.9.
Tests used:
[1] = ATG_GLI_CIS: Attagene CIS-FACTORIAL HepG2 Assay for human Zinc Finger Protein GLI1 (AID 2282945); details: HepG2, Attagene cis-factorial reporter mRNA, GLI element; actives raise or lower the signal
Summary of the method: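 HepG2 cells transiently transfected with cis-promoter multiplexed reporter units report endogenous transcription factor activity. After 24 h chemical exposure, reporter mRNA was quantified by RT-PCR, 6-FAM labelling, HpaI digestion and capillary electrophoresis, with bidirectional fitting against DMSO.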

[2] = biological target: Bile acid receptor (Homo sapiens) (UniProt Q96RI1); assay: ATG_IR1_CIS: Attagene CIS-FACTORIAL HepG2 Assay for human Nuclear Receptor Subfamily 1 Group H Member 4 (NR1H4), IR1 submotif (AID 2282946); details: IR1 reporter transcription, actives raise or lower the signal
Summary of the method: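 Transient MRTU transfection, HepG2; 24 h dosing; RNA → RT-PCR → 6-FAM primer extension → HpaI digest → capillary electrophoresis fluorescence. Gain/loss of signal fitted relative to DMSO.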

[3] = ATG_GRE_CIS: Attagene CIS-FACTORIAL HepG2 Assay for human Glucocorticoid Response Elements (GRE) (AID 2282947); details: HepG2 GRE cis-reporter, Attagene multiplex mRNA; actives raise or lower the signal
Summary of the method: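 Following 24 h chemical exposure of transiently transfected HepG2 cells, total RNA was reverse-transcribed and reporter cDNA amplified, fluorescently labelled and sized by capillary electrophoresis. Signal gain or loss was fitted relative to DMSO vehicle.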

[4] = ATG_ISRE_CIS: Attagene CIS-FACTORIAL HepG2 Assay for human Interferon Regulatory Factor 1 (IRF1) binding to an Interferon-Stimulated Response Element (ISRE) (AID 2282948); details: HepG2 ISRE cis-reporter (Attagene), mRNA transcription readout; actives raise or lower the signal
Summary of the method: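 Cell-based cis-reporter assay; HepG2; 24 h exposure; reporter mRNA by RT-PCR plus capillary electrophoresis fluorescence; activity in either direction scored relative to DMSO.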

[5] = ATG_M_32_CIS: Attagene CIS-FACTORIAL HepG2 Assay for M32 Transcription Factor (Internal Marker) (AID 2282949); details: HepG2 Attagene cis-factorial M32 reporter, mRNA; actives raise or lower the signal;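 further: background control marker of the multiplexed CIS panel rather than a real target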
Summary of the method: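 HepG2 cells transiently transfected with multiplexed cis-regulated reporter units, dosed 24 h. Reporter mRNA quantified by RT-PCR, 6-FAM labelling, HpaI digestion and capillary electrophoresis; bidirectional fit vs DMSO.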

[6] = ATG_M_06_CIS: Attagene CIS-FACTORIAL HepG2 Assay for M06 Transcription Factor (Internal Marker) (AID 2282950); details: HepG2 Attagene CIS-FACTORIAL M06 internal marker reporter; actives raise or lower the signal
Summary of the method: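 Fluorescence-labelled RT-PCR products from cis-promoter reporter units, cut with HpaI and resolved by capillary electrophoresis, give the signal. Cells are human HepG2, dosed for 24 h. Serves as background control, fitted relative to DMSO.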

[7] = biological target: Hypoxia-inducible factor 1-alpha (Homo sapiens) (UniProt Q16665); assay: ATG_HIF1a_CIS: Attagene CIS-FACTORIAL HepG2 Assay for human Hypoxia Inducible Factor 1 (HIF1A) (AID 2282951); details: HepG2 Attagene cis-factorial HIF1a reporter transcription; actives raise or lower the signal
Summary of the method: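 RT-PCR/capillary electrophoresis fluorescence readout of reporter transcripts from endogenous-TF-driven cis elements in transfected HepG2 cells, 24 h exposure; activity fitted in both directions against DMSO controls.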

[8] = biological target: Hepatocyte nuclear factor 6 (Homo sapiens) (UniProt Q9UBC0); assay: ATG_HNF6_CIS: Attagene CIS-FACTORIAL HepG2 Assay for human Hepatocyte Nuclear Factor 6 (HNF6) (AID 2282952); details: HepG2 Attagene cis-factorial HNF6 reporter transcription; actives raise or lower the signal
Summary of the method: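 Multiplexed mRNA reporter assay in transfected HepG2; 24 h dosing; RT-PCR plus capillary electrophoresis fluorescence; DMSO-referenced bidirectional curve fitting.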

[9] = biological target: Heat shock factor protein 1 (Homo sapiens) (UniProt Q00613); assay: ATG_HSE_CIS: Attagene CIS-FACTORIAL HepG2 Assay for human Heat Shock Transcription Factor 1 (HSE) (AID 2282953); details: HepG2 HSE cis-reporter, Attagene RNA transcription; actives raise or lower the signal
Summary of the method: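 After a 24 h incubation with test chemical, transfected HepG2 cells were harvested for RNA; reporter transcripts were measured by RT-PCR and capillary electrophoresis. Values reflect gain or loss of signal relative to DMSO.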

[10] = ATG_MRE_CIS: Attagene CIS-FACTORIAL HepG2 Assay for human Metal Responsive Element (MRE) (AID 2282954); details: HepG2 MRE cis-reporter transcription, Attagene multiplex; actives raise or lower the signal
Summary of the method: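 Step one: transfect HepG2 with cis-regulated reporter units. Step two: dose 24 h. Step three: isolate RNA, RT-PCR, 6-FAM label, HpaI digest, capillary electrophoresis. Fit bidirectionally to DMSO.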

[11] = ATG_PBREM_CIS: Attagene CIS-FACTORIAL HepG2 Assay for human Phenobarbital-responsive Enhancer Module (PBREM) (AID 2282955); details: HepG2 PBREM cis-reporter, Attagene multiplexed transcription; actives raise or lower the signal
Summary of the method: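 Reporter mRNA read by RT-PCR, 6-FAM primer extension, HpaI digestion and capillary electrophoresis. Transfected HepG2 cells, 24 h compound exposure. Gain or loss of signal fitted bidirectionally relative to DMSO baseline.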

[12] = biological target: Paired box protein Pax-6 (Homo sapiens) (UniProt P26367); assay: ATG_Pax6_CIS: Attagene CIS-FACTORIAL HepG2 Assay for human Paired Box 6 (PAX6) (AID 2282956); details: HepG2 CIS-FACTORIAL PAX6 reporter transcription, RNA readout; actives raise or lower the signal
Summary of the method: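 Multiplexed cis-reporter HepG2 system; 24 h treatment; reporter mRNA read by RT-PCR/CE fluorescence; bidirectional fit vs DMSO.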

[13] = ATG_PPRE_CIS: Attagene CIS-FACTORIAL HepG2 Assay for human Peroxisome Proliferator-activated Response Element (PPRE) (AID 2282958); details: HepG2 PPRE cis-element reporter, Attagene transcription factor profiling; actives raise or lower the signal
Summary of the method: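 Read-out: fluorescent reporter mRNA fragments resolved by capillary electrophoresis after RT-PCR. HepG2 cells carried transiently transfected PPRE-driven cis reporter constructs and were dosed for 24 h; gain or loss of signal fitted relative to DMSO.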

[14] = ATG_RORE_CIS: Attagene CIS-FACTORIAL HepG2 Assay for human RAR-related Orphan Receptor Element (RORE) (AID 2282959); details: HepG2 Attagene cis-factorial RORE reporter, mRNA; actives raise or lower the signal
Summary of the method: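 Readout: fluorescent reporter mRNA by RT-PCR plus capillary electrophoresis, 24 h after dosing transfected HepG2 cells. Endogenous transcription factor activity on a cis promoter element is measured. Gain or loss of signal fitted against DMSO.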

[15] = ATG_Sox_CIS: Attagene CIS-FACTORIAL HepG2 Assay for human SRY-box transcription factor (SOX) (AID 2282960); details: HepG2 Attagene cis-factorial SOX reporter, mRNA; actives raise or lower the signal
Summary of the method: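 Read-out: fluorescent RT-PCR products of SOX1-linked reporter transcripts resolved by capillary electrophoresis, fitted bidirectionally against DMSO. Transiently transfected HepG2 cells, 24 h after chemical exposure, endogenous transcription factor activity.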

[16] = biological target: Transcription factor Sp1 (Homo sapiens) (UniProt P08047); assay: ATG_Sp1_CIS: Attagene CIS-FACTORIAL HepG2 Assay for human Specificity Protein 1 (Sp1) (AID 2282961); details: HepG2 Sp1 cis-reporter transcription, actives raise or lower the signal
Summary of the method: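 Read-out: fluorescence of 6-FAM-labeled, HpaI-digested RT-PCR products separated by capillary electrophoresis. HepG2 cells carried transfected cis-element reporter units and were exposed to chemicals for 24 h; gain or loss of signal fitted relative to DMSO.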

[17] = ATG_SREBP_CIS: Attagene CIS-FACTORIAL HepG2 Assay for human Sterol Regulatory Element Binding (SREBP) (AID 2282962); details: HepG2 Attagene cis-factorial SREBP reporter, mRNA; actives raise or lower the signal
Summary of the method: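 mRNA induction of transfected cis-promoter reporters in HepG2 cells, 24 h post-dose. Detection: RT-PCR with 6-FAM-labelled products, HpaI digest, capillary electrophoresis. DMSO served as negative control and baseline.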

[18] = biological target: Signal transducer and activator of transcription 3 (Homo sapiens) (UniProt P40763); assay: ATG_STAT3_CIS: Attagene CIS-FACTORIAL HepG2 Assay for human Signal Transducer and Activator of Transcription 3 (STAT3) (AID 2282963); details: HepG2, Attagene cis-factorial STAT3 reporter transcription; actives raise or lower the signal
Summary of the method: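 Transcript-level reporter assay. HepG2 transient MRTU transfection, 24 h exposure, fluorescence detection after RT-PCR and CE; DMSO baseline.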

[19] = ATG_TA_CIS: Attagene CIS-FACTORIAL HepG2 Assay for human TA Basal Promoter (AID 2282964); details: HepG2 Attagene CIS-factorial TA basal promoter reporter; actives raise or lower the signal
Summary of the method: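 Multiplexed mRNA reporter assay, HepG2, 24 h. Reporter cDNA amplified, 6-FAM primer-extended, HpaI-cut, CE-sized; DMSO = negative control and baseline.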

[20] = ATG_PXRE_CIS: Attagene CIS-FACTORIAL HepG2 Assay for human Pregnane X Receptor Element (PXRE) (AID 2282957); details: HepG2 Attagene CIS-FACTORIAL PXRE reporter, mRNA; actives raise or lower the signal
Summary of the method: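 Cells: HepG2, transiently transfected reporter units under cis promoter control. Exposure: 24 h. Detection: reporter mRNA via RT-PCR/CE fluorescence; bidirectional fitting, DMSO-referenced.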

Measured: AC50

Hypoxia-inducible factor 1-alpha (Homo sapiens), sequence (Q16665 whole entry, looked up): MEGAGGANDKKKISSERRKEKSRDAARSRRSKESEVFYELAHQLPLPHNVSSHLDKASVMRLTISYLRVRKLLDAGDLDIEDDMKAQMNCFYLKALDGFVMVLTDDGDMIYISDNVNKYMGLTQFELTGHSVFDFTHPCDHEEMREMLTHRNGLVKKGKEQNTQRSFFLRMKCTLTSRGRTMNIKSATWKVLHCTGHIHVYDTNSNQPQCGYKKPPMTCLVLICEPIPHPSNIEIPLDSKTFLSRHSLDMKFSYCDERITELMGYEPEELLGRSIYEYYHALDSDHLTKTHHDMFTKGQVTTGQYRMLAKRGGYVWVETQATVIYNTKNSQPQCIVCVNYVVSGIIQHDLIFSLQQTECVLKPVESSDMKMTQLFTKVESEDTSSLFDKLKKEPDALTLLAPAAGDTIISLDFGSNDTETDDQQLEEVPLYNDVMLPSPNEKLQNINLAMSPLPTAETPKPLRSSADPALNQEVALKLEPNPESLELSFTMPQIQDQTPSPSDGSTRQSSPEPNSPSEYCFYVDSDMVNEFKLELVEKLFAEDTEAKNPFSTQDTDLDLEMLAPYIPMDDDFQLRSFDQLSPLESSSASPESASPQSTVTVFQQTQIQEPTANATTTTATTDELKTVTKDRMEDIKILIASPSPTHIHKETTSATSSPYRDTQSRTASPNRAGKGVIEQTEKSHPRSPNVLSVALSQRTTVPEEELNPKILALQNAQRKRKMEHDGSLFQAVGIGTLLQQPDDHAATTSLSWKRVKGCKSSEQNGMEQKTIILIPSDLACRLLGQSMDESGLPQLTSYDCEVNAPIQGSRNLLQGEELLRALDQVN
Heat shock factor protein 1 (Homo sapiens), sequence (Q00613 whole entry, looked up): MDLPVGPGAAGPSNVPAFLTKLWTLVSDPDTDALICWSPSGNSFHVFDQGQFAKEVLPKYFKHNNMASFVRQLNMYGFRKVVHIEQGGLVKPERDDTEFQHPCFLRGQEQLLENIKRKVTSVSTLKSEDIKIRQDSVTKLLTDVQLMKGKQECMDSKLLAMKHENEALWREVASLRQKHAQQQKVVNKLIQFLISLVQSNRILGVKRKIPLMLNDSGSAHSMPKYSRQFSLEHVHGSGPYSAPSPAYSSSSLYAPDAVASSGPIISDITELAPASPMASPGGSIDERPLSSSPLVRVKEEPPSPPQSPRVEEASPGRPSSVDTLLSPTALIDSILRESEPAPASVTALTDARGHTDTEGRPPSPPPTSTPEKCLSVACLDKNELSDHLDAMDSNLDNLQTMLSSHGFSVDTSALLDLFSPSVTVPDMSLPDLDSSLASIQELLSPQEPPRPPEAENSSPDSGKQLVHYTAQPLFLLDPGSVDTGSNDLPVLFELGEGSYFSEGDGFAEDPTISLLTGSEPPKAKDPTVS
Transcription factor Sp1 (Homo sapiens), sequence (P08047 whole entry, looked up): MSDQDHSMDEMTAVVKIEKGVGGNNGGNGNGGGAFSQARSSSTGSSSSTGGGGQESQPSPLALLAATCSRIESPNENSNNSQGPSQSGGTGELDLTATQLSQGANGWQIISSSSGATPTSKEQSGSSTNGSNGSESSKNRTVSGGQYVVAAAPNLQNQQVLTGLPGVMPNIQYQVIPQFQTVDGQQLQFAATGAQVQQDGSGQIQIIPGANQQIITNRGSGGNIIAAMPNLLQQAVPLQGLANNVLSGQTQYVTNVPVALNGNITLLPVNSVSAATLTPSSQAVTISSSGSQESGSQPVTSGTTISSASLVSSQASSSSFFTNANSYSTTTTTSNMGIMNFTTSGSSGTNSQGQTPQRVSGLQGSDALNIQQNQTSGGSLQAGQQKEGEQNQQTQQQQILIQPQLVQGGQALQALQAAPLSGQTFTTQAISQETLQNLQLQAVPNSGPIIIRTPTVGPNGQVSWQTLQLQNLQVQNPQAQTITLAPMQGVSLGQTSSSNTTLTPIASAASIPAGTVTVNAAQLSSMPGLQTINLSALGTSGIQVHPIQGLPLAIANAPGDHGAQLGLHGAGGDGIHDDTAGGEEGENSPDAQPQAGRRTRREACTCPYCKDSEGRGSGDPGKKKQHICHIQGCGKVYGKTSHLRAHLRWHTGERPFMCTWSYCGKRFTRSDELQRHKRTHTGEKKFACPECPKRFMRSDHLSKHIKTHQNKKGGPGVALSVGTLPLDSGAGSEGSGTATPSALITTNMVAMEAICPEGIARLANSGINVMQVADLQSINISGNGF
Bile acid receptor (Homo sapiens), sequence (Q96RI1 whole entry, looked up): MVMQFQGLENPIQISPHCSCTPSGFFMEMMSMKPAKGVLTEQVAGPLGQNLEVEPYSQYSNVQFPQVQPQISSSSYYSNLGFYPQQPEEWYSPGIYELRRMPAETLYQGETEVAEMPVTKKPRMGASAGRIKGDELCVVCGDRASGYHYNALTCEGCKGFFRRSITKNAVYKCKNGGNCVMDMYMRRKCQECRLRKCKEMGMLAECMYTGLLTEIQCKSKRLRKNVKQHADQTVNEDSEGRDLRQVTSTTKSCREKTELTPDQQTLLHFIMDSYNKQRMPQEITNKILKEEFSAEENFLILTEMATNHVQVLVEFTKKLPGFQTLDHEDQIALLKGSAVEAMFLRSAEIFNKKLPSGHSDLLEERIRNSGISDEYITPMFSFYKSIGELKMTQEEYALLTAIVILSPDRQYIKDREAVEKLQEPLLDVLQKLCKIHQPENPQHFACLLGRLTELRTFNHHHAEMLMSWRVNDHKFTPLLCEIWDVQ
Hepatocyte nuclear factor 6 (Homo sapiens), sequence (Q9UBC0 whole entry, looked up): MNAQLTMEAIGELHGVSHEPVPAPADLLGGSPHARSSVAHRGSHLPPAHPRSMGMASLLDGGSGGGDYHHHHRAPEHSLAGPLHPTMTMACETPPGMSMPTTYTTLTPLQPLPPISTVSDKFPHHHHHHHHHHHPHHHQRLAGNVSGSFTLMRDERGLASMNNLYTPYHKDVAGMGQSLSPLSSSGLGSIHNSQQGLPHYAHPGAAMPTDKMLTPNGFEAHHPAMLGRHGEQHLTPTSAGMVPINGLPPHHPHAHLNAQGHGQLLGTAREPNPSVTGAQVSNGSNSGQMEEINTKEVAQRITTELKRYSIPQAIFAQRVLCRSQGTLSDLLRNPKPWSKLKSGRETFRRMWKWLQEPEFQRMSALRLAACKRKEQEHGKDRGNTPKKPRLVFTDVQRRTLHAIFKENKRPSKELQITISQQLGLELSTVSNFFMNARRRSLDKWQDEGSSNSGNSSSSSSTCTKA
Paired box protein Pax-6 (Homo sapiens), sequence (P26367 whole entry, looked up): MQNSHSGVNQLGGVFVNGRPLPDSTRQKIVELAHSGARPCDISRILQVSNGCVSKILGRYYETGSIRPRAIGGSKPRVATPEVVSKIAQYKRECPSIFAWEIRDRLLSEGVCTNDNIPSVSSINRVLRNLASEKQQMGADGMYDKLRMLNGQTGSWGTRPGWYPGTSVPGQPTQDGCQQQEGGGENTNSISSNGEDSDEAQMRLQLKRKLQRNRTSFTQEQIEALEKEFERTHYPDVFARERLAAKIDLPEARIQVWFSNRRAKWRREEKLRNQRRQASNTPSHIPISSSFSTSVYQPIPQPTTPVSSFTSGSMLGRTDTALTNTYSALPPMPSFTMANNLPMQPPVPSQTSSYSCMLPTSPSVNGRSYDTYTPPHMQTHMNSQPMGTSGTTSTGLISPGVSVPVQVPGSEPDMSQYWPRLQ
Signal transducer and activator of transcription 3 (Homo sapiens), sequence (P40763 whole entry, looked up): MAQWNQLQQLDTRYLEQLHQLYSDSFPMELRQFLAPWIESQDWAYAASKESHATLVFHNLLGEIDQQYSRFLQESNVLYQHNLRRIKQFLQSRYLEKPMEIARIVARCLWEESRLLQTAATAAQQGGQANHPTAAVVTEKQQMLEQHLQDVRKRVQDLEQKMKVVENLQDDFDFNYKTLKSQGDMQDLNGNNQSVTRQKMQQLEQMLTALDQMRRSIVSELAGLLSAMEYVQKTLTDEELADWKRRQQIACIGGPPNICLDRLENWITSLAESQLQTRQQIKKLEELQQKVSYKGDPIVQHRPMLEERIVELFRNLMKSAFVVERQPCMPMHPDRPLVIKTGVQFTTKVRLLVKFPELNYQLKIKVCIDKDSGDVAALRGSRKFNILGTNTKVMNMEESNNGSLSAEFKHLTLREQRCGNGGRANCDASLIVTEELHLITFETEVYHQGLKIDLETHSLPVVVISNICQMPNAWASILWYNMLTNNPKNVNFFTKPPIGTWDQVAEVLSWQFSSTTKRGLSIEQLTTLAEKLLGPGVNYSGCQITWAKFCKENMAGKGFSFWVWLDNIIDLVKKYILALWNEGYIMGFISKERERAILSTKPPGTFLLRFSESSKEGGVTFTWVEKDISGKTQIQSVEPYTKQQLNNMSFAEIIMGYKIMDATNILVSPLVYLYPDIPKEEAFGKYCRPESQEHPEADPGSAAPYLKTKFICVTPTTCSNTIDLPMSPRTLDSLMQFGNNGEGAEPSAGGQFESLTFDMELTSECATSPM

Cc1ccc(S(=O)(=O)OCC(F)(F)C(F)(F)C(F)(F)C(F)(F)C(F)(F)C(F)F)cc1
not listed: [20]
inactive: all other assays above

CC/C=C\CCOC(=O)c1ccccc1
not listed: [11]
inactive: all other assays above

CC(=O)Nc1ccc(N=Nc2cc(C)ccc2O)cc1
active: [10] 27.6 µM | [20] 19.5 µM | [13] 39.6 µM
not listed: [11]
inactive: all other assays above

CC(C)(C)C(=O)CC(=O)C(F)(F)C(F)(F)C(F)(F)F
not listed: [11]
inactive: all other assays above

CCCCCCOC(=O)c1ccccc1O
active: [20] 62.5 µM
not listed: [11]
inactive: all other assays above

OCC(F)(F)C(F)(F)C(F)(F)C(F)F
inactive: all assays above

O=C(C=Cc1ccccc1)OCC=Cc1ccccc1
active: [20] 15.9 µM
not listed: [11]
inactive: all other assays above

From PubChem BioAssay (EPA / NIEHS)
